Measurements as given in the supplement of paper PMC9694430.
Where a name gives a salt, the structure may show the parent alone.

Key:
Test in all cases: thermal shift delta Tm vs DMSO control; higher = stronger stabilization (binding)
Conditions in all cases: 12.5 µM; protein concentration 2 µM
[1] = tested on: LOC_OS01G57100-cb003
In short: (§1)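 Rice kinase domain constructs, made in E. coli and purified, were placed in 96-well plates at 2 μM in 19.5 μl of 100 mM potassium phosphate pH 7.5, 150 mM NaCl, 10% glycerol and 5 × SYPRO Orange, with compound in DMSO. A temperature ramp from 25°C to 95°C at 0.05°C/s was used for differential scanning fluorimetry. The melting temperature shift is a triplicate mean compared with DMSO-only protein, derived from Boltzmann fits.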

[2] = tested on: LOC_OS01G60330-cb001
In short: as §1

[3] = tested on: LOC_OS01G60700-cb002
In short: as §1

[4] = tested on: LOC_OS01G63280-cb003
In short: as §1

[5] = tested on: LOC_OS01G67340-cb003
In short: as §1

[6] = tested on: LOC_OS01G70970-cb002
In short: as §1

[7] = tested on: LOC_OS02G07810-cb001
In short: as §1

[8] = tested on: LOC_OS02G08530-cb003
In short: as §1

[9] = tested on: LOC_OS02G14120-cb001
In short: as §1

[10] = tested on: LOC_OS02G17970-cb001
In short: as §1

[11] = tested on: LOC_OS02G45750-cb003
In short: as §1

[12] = tested on: LOC_OS02G54510-cb004
In short: as §1

[13] = tested on: LOC_OS03G04050-cb001
In short: as §1

[14] = tested on: LOC_OS03G12390-cb001
In short: as §1

[15] = tested on: LOC_OS03G27990-cb004
In short: as §1

[16] = tested on: LOC_OS03G50450-cb001
In short: as §1

[17] = tested on: LOC_OS03G50810-cb003
In short: as §1

[18] = tested on: LOC_OS04G35114-cb001
In short: as §1

[19] = tested on: T1, LOC_OS04G38480-cb003
T1 sequence (whole entry): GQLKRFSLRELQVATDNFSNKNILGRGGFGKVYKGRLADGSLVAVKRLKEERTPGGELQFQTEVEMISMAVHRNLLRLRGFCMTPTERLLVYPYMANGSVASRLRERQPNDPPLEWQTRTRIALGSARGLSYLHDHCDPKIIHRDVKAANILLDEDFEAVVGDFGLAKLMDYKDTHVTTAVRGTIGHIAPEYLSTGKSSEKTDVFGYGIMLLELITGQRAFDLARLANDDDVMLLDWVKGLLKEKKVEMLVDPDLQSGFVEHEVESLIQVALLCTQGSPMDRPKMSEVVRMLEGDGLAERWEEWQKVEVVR
In short: as §1

[20] = tested on: T2, LOC_OS04G41100-cb001
T2 sequence (whole entry): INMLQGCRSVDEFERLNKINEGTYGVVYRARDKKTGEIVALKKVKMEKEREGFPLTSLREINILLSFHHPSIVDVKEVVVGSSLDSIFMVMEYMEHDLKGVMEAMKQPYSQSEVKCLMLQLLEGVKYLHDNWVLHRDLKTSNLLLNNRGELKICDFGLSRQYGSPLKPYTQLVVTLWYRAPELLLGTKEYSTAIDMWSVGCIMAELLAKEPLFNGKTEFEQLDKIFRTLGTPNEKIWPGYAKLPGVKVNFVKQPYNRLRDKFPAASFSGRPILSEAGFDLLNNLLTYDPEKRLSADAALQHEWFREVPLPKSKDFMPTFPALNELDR
In short: as §1
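Further: purified Escherichia coli-expressed rice kinase domain construct.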

SMILES	thermal shift delta Tm [1] [°C]	thermal shift delta Tm [2] [°C]	thermal shift delta Tm [3] [°C]	thermal shift delta Tm [4] [°C]	thermal shift delta Tm [5] [°C]	thermal shift delta Tm [6] [°C]	thermal shift delta Tm [7] [°C]	thermal shift delta Tm [8] [°C]	thermal shift delta Tm [9] [°C]	thermal shift delta Tm [10] [°C]	thermal shift delta Tm [11] [°C]	thermal shift delta Tm [12] [°C]	thermal shift delta Tm [13] [°C]	thermal shift delta Tm [14] [°C]	thermal shift delta Tm [15] [°C]	thermal shift delta Tm [16] [°C]	thermal shift delta Tm [17] [°C]	thermal shift delta Tm [18] [°C]	thermal shift delta Tm [19] [°C]	thermal shift delta Tm [20] [°C]
NC(=O)c1ccc2nc(-c3ccc(Oc4ccc(Cl)cc4)cc3)[nH]c2c1 [Chk2 Inhibitor II (BML-277)]	-0.91	1.95	-0.56	0.87	1.05	0.31	-0.29	0.5	0.13	1.17	-1.27	-0.11	0.47	0.95	0.3	0.23	0.22	0.43	0.19	-0.49
CNC(=O)Nc1ccc(-c2nc(N3CC4CCC(C3)O4)c3cnn(C4CCC5(CC4)OCCO5)c3n2)cc1	2.76	1.5	0.99	0.45	0.98	0.28	1.7	1.49	1.03	0.84	0.68	0.19	0.28	0.26	0.16	0.34	-0.43	0.16	1.69	0.57
COc1cc2ncnc(Nc3ccc(Oc4ccccc4)cc3C)c2cc1OC	1.05	0.33	0.09	0.54	0.17	0.47	-1.03	0.5	3.14	0.03	1.39	0.53	0.35	-0.19	0.39	0.77	0.51	4.14	1.19	-0.13
c1cncc(CN2CCC(n3ncc4c(N5CCOCC5)nc(-c5ccc6[nH]ccc6c5)nc43)CC2)c1	2.55	0.61	0.71	0.09	-0.04	0.4	0.62	0.57	0.15	0.27	0.03	-0.13	0.22	-0.05	0.01	0.14	0.65	0.3	0.67	0.58
Cc1c[nH]c2nc(Nc3ccc(N4CCN(C)CC4)c(F)c3)nc(-c3cccc(CC#N)c3)c12	5.04	11.8	1.98	3.25	11.9	8.75	1.04	6.49	15.2	1.24	11.6	3.94	0.91	13	8.79	8.2	9.84	12.4	6.06	1.61
CC(=O)Nc1nc(C)c(-c2ccc(Cl)c(S(=O)(=O)NCCO)c2)s1	1.34	1.21	0.76	0.53	0.18	0.09	1.61	0.77	1.19	0.97	1.06	0.31	0.56	0.64	0.19	0.73	0.75	1.53	0.78	0.77
O=c1cc(N2CCOCC2)oc2c(-c3ccc4c(c3)OCCO4)csc12	0.23	0.29	-0.31	0.2	0.35	0.12	-0.78	0.62	1.45	-0.32	0.67	-0.08	0.24	0.53	0.46	0.44	0.8	1.85	1.22	0.17
CC(C)n1nc(-c2ccc3oc(N)nc3c2)c2c(N)ncnc21	0.15	0.88	0.9	0.99	0.39	0.54	0.31	1.77	1.77	1.04	6.62	0.93	0.38	0.67	1.24	0.47	0.61	5.42	0.87	0.38
Cc1cccc(CC(=O)N2CCc3c2ccc(-c2cn(C)c4ncnc(N)c24)c3F)n1	1.41	0.28	1.1	5.6	3.56	0.24	0.39	0.71	1.09	1.12	1.87	0.61	0.63	0.44	0.12	0.29	0.3	0.7	3.73	0.27
Cc1[nH]c(/C=C2\C(=O)Nc3ccc(S(=O)(=O)N(C)c4cccc(Cl)c4)cc32)c(C)c1C(=O)N1CCN(C)CC1	1.03	5.91	0.86	-0.04	-0.53	0.47	-0.12	3.7	8.19	-0.27	0	0.59	0.42	2.96	0.14	-0.1	0	7.25	5.89	0.68
CNC(=O)c1cc(Oc2ccc(NC(=O)Nc3ccc(Cl)c(C(F)(F)F)c3)cc2)ccn1 [Sorafenib Tosylate]	4.07	3.91	1.77	9.15	0.52	1.83	2.2	1.92	3.45	1.56	2.62	1.95	0.83	1.41	0.39	0.77	1.06	0.98	2.2	1.53
CNC(=O)CN1CCC(Oc2cc3c(Nc4cccc(Cl)c4F)ncnc3cc2OC)CC1 [Sapitinib (AZD8931)]	0.77	0.15	0.56	0.07	-0.27	-0.1	0.32	0.51	2.09	-0.13	0.58	0.5	-0.02	0.79	0.05	0.05	0.22	3.22	0.11	0.35
CCN(CC)CCCC(C)Nc1ccnc2cc(Cl)ccc12 (stereo not given) [Chloroquine Phosphate]	0.41	0.19	0.9	-0.08	0.32	-0.07	0.25	0.31	0.87	-0.06	0.61	0.18	0.45	0	0.19	0.25	0.19	0.59	2.48	0.64
O=C(/C=C/c1ccc2ccccc2n1)c1ccncc1	1.22	1.35	0.05	1.12	0.62	0.59	0.02	2.02	2.08	1.05	4.53	-0.52	0.27	-1.09	0.7	0.7	0.37	4.4	4.06	2.67
Cn1nccc1Nc1nccc(-c2ccn([C@H](CO)c3ccc(Cl)c(F)c3)c(=O)c2)n1	1.99	-0.22	0.52	0	0.09	0.22	-0.02	0.98	0.71	-0.12	0.71	0.28	0.29	2.16	0.03	0.11	-0.12	0.45	0.14	2.7
CN1CCN(C2CCN(C(=O)Nc3cc(Oc4ccc(NC(=O)C5(C(=O)Nc6ccc(F)cc6)CC5)c(F)c4)ccn3)CC2)CC1 [Golvatinib (E7050)]	0.49	0.6	1.6	0.78	0.24	0.6	0.4	0.79	0.6	2.14	0.4	-0.38	0.26	0.04	0.36	0.52	0.33	0.27	1.71	1.78
CN(c1ccccc1CNc1nc(Nc2ccc3c(c2)CC(=O)N3)ncc1C(F)(F)F)S(C)(=O)=O	2.5	2.26	1.26	6.35	3.07	9.4	1.12	2.68	8.26	0.68	11.6	1.85	0.4	6.91	2.93	3.16	5.31	5.87	3.54	2.86
Nc1ccc(-c2ccc3ncc4ccc(=O)n(-c5cccc(C(F)(F)F)c5)c4c3c2)cn1 [Torin 2]	0.64	1.09	1.01	0.11	0.33	0.87	0.19	1.53	1.62	1.12	2.36	-0.06	0.2	0.23	0.43	0.37	0.92	2.97	0.88	0.27
O=C(NOCCO)c1ccc2cncn2c1Nc1ccc(I)cc1F	1.19	-0.56	0.86	0.2	-0.68	-0.05	1.14	0.47	-1.25	1.62	0.53	0.01	0.75	-0.37	0.29	-0.24	0.06	-0.73	-1.85	0.39
CC(=O)Nc1cccc(-n2c(=O)n(C3CC3)c(=O)c3c(Nc4ccc(I)cc4F)n(C)c(=O)c(C)c32)c1	1.39	0.69	0.72	0.03	-0.14	0.12	0.36	1.99	0.02	-0.07	0.35	-0.04	0.2	-0.13	0.22	0.62	0.43	0.56	0.86	0.62
Cn1c(=O)c(F)c(Nc2ccc(I)cc2F)c2c(=O)n(C[C@@H](O)CO)cnc21	3.09	1.03	1.02	0.11	0.29	0.22	1.5	0.9	0.98	1.05	1.03	0.28	0.51	0.07	0.21	0.15	0.78	0.35	0.83	0.43
CCc1cncnc1N1CCN(Cc2nc3ccc(C(F)(F)F)cc3[nH]2)CC1	1.5	0.04	0.72	0.19	-0.58	0.14	0.73	0.49	-0.72	0.34	0.59	0.3	0.39	-0.06	0.33	0.04	0.36	0.25	0.52	0.52
Cc1cn(-c2cc(NC(=O)c3ccc(C)c(Nc4nccc(-c5cccnc5)n4)c3)cc(C(F)(F)F)c2)cn1 [Nilotinib (AMN-107)]	0.85	1.29	0.99	0.49	-0.08	0.3	0.5	0.55	0.37	0.01	0.19	0.17	0.37	0.05	0.02	0.23	0.16	-0.37	0.3	0.57
Cc1cc(Nc2nc(N[C@@H](C)c3ncc(F)cn3)ncc2Cl)[nH]n1	1.57	4.82	0.28	1.3	-0.24	2.3	0.96	2.02	8.03	0.48	3.59	2.58	0.1	5.26	0.82	2.31	3.08	1.86	2.03	0.47
Nc1nccc(Oc2ccc3c(C(=O)Nc4cccc(C(F)(F)F)c4)cccc3c2)n1	1.31	1.99	0.86	7.54	0.91	0.71	0.76	0.59	1.14	1.47	-1.33	0.78	0.37	-0.16	0.11	-0.18	0.17	0.62	1.77	0.51
COCCOc1cnc2ccn([C@H](C)c3nnc4c(F)cc(-c5cnn(C)c5)cn34)c(=O)c2c1	0.7	-0.01	0.32	0.22	0.31	0.36	0.15	0.71	1.22	0.15	1.08	-0.12	0.22	-0.12	0.2	0.05	-0.09	0.69	0.41	0.65
